The values that follow come from PubChem BioAssay (NCATS).

Several values for one entry are separate records, joined by “and”; a condition that tells them apart may be missing. Equal entries are not always repeated. Results filed as inconclusive are left out. Activity calls are given as the source filed them. Unless noted, the call rests on the fitted dose curve; in most records, active means well fitted curve in the direction sought with a large enough effect; inconclusive means small, poorly fitted or top-dose-only effect, or another doubt; inactive means no such curve, though single readings can be large; an effect the other way counts as inactive or inconclusive.

Experiment [1] concerns the target Cytochrome P450 2D6 (Homo sapiens) (UniProt P10635). Nature of the experiment: Cytochrome P450 family 2 subfamily D member 6 (CYP2D6) small molecule antagonists: luciferase biochemical (cell-free) qHTS assay (AID 1645840; active means well fitted curve in the direction sought with a large enough effect in the repeat runs; an effect the other way counts as inactive or inconclusive; further: nearly all actives have a fitted effect of over 55% in size; further: potency means the concentration at half of the fitted maximal effect). An outline of the steps:
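P450-Glo luminescent screen: recombinant CYP2D6 enzyme–proluciferin substrate mix preincubated with compound 10 min at room temperature, then NADPH regeneration added for 1 h at room temperature. Detection reagent added for 20 min; luciferin light read as relative luminescence units.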
On the technique in general: Quantitative high-throughput screening tests each substance at several concentrations.

Experiment [2] addresses Cytochrome P450 2C9 (Homo sapiens) (UniProt P11712). Nature of the experiment: Cytochrome P450 family 2 subfamily C member 9 (CYP2C9) small molecule antagonists: luciferase biochemical (cell-free) qHTS assay (AID 1645842; active means well fitted curve in the direction sought with a large enough effect in the repeat runs; an effect the other way counts as inactive or inconclusive; further: nearly all actives have a fitted effect of over 55% in size; further: potency means the concentration at half of the fitted maximal effect). The gist of the method: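 Luminescence, after 20 min with luciferin detection reagent, reflected CYP2C9 turnover during a 1 h NADPH-driven reaction at 37C. Enzyme-substrate mix contained 0.4% bovine serum albumin and was preincubated with compound 10 min at room temperature.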

A short description of experiment [3]: Primary qHTS for inhibitors of nuclear receptor binding SET domain protein 2 (NSD2) in an isogenic RCH-ACV NSD2 p.E1099K mutant (9B) (AID 1645876). Further: nearly all actives have a fitted effect of over 70% in size. Further: potency means the concentration at half of the fitted maximal effect.
Experiment [4] is described as follows: Primary qHTS for inhibitors of nuclear receptor binding SET domain protein 2 (NSD2) in an RCH-ACV wild type WT cells (2C) (AID 1645877). Further: nearly all actives have a fitted effect of over 70% in size. Further: potency means the concentration at half of the fitted maximal effect.
In experiment [5] the target is Catechol O-methyltransferase (Homo sapiens) (UniProt P21964). Nature of the experiment: Confirmatory Screen for Target Class Profiling of Small Molecule Inhibitors of Methyltransferases (AID 1745852). Particulars: MTase-Glo luminescence, SAH detection, recombinant enzyme; measured here: COMT max response; stronger effect = lower value.
Chain of Catechol O-methyltransferase (Homo sapiens) (P21964 whole entry, looked up): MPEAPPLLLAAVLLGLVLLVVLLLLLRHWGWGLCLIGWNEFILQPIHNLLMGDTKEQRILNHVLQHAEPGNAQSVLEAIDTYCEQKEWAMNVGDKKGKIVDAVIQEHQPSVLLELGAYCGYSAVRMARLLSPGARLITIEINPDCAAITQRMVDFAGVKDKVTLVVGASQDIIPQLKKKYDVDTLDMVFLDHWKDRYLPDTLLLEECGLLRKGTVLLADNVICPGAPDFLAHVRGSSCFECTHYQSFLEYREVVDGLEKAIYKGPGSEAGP

Chain of Cytochrome P450 2C9 (Homo sapiens) (P11712 whole entry, looked up): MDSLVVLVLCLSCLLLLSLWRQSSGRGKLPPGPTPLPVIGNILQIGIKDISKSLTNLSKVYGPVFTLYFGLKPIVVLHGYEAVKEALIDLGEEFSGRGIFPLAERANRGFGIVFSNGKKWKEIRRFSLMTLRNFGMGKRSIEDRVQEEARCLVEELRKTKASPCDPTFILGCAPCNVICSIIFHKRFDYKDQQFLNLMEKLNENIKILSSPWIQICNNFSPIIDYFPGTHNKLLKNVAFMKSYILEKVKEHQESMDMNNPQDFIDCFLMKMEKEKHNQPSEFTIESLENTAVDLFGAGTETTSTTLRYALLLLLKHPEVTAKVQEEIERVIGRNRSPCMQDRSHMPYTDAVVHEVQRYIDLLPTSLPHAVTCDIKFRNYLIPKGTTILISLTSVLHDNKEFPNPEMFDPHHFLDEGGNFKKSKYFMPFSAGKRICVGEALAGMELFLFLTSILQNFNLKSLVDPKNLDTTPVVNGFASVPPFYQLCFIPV
Chain of Cytochrome P450 2D6 (Homo sapiens) (P10635 whole entry, looked up): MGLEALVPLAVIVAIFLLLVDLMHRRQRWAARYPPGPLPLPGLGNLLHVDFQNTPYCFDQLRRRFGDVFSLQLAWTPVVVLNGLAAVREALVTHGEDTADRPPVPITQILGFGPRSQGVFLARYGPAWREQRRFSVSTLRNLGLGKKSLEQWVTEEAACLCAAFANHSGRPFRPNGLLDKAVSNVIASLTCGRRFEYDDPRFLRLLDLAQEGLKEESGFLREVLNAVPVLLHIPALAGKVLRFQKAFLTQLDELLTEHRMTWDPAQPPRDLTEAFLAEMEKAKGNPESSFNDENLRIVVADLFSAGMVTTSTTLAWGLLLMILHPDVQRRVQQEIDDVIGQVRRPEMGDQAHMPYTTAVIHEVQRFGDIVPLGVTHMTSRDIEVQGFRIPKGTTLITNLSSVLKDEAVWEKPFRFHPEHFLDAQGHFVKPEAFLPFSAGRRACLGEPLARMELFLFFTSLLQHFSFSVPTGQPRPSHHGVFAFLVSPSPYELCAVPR

In the case of `COc1cc2nc(N3CCCC3)nc(NCCCCCN3CCCC3)c2cc1OC`, the Potency is 4.77 µM (active) in experiment [1], 4.59 µM (active) in experiment [3] and 5.15 µM (active) in experiment [4]. The Potency entry in experiment [2] is “inactive”. The activity in experiment [5] is -4.52%.

Consider `NC(=O)c1cnc(NCCc2ccc(O)c(Cl)c2)nc1NCc1ccccc1`, for which the Potency in experiment [1] is 15.1 µM (active); in experiment [2], 6.74 µM (active); in experiment [3], 1.29 µM (active); in experiment [4], 1.15 µM (active). The activity in experiment [5] was -29%.

In the case of `COC(=O)N1CCC(n2ncc3c(N4CCOCC4)nc(-c4ccc(NC(=O)Nc5ccc(CO)cc5)cc4)nc32)CC1`, the Potency in experiment [1] was 8.49 µM (active); in experiment [2] it was 6.74 µM (active); in experiment [3] it was 0.0163 µM (active); in experiment [4], 0.0183 µM (active).

For `CC(C)[C@@](C)(O)[C@@H]1CN(c2nc(-c3[nH]nc4ncccc34)c(F)cc2Cl)CCN1`, the Potency in experiment [1] was 0.849 µM (active); in experiment [2], 12 µM (active); in experiment [3] it was 6.49 µM (active); in experiment [4], 4.59 µM (active). Also, the activity in experiment [5] is -69%.

As to `CC1COC(Nc2ccc3ncnc(Nc4ccc(OCc5nccs5)c(Cl)c4)c3c2)=N1` (stereo not given), the Potency in experiment [1] is 10.7 µM (active); in experiment [2] it was 10.7 µM (active); in experiment [3], 16.3 µM (active); in experiment [4], 12.9 µM (active).

Turning to `COc1cc2nc(N3CCC(N4CCCCC4)CC3)nc(NC3CCCCCC3)c2cc1OC`, the figures for the Potency in experiment [1], in experiment [3] and in experiment [4] were 7.56 µM (active), 2.3 µM (active) and 2.3 µM (active), respectively. In experiment [2], the Potency entry is “inactive”. For the same molecule, the activity in experiment [5] is -39.3%.

Take `COc1cc(Br)c(S(=O)(=O)Nc2ccc(C(F)(F)F)c(O[C@@H]3CCN(C)C3)c2)cc1OC`: the Potency in experiment [1] and in experiment [2] was 23.9 µM (active) each time. Further, the Potency result in experiment [3] and in experiment [4] was “inactive” throughout.

Take `CC(C)(C#N)c1ccc(N2C(=O)OCc3cnc4ccc(-c5cnc6ccccc6c5)cc4c32)cc1`: the Potency entry in experiment [1] was “inactive”. The Potency in experiment [2] is 2.68 µM (active); in experiment [3] it was 0.728 µM (active); in experiment [4], 0.817 µM (active).

On to `COc1ccc(C2(O)CCC(N3CC[C@@H](NC(=O)CNC(=O)c4cccc(C(F)(F)F)c4)C3)CC2)cn1` (stereo not given in full), for which the Potency in experiment [1] is 10.7 µM (active). Besides, the Potency result in experiment [2] and in experiment [3] was “inactive” throughout. In experiment [5], the activity was -5.05%.

`CC(C)S(=O)(=O)N[C@H]1CCOC[C@@H]1c1ccc(-c2ccc(C#N)s2)cc1`: the figures for the Potency in experiment [1] and in experiment [2] were 10.7 µM (active) and 0.213 µM (active), respectively. Also, the Potency result in experiment [3] and in experiment [4] was “inactive” each time.

As for `CC(C)c1nc(-c2ccc(NC(=O)Nc3cccc(C(F)(F)F)c3)c3ccccc23)c2c(N)nccn12`, the Potency is 0.0674 µM (active) in experiment [1], 0.301 µM (active) in experiment [2], 0.578 µM (active) in experiment [3] and 1.45 µM (active) in experiment [4]. The activity in experiment [5] was -5.14%.

For `Cc1cc(C(=O)Nc2cccc(C(=O)Nc3cccc(C(F)(F)F)c3)c2)on1`, the Potency result in experiment [1], in experiment [3] and in experiment [4] was “inactive” throughout. The Potency in experiment [2] is 3.79 µM (active).

On to `N#Cc1ccc2[nH]cc(CCCCN3CCN(c4ccc5oc(C(N)=O)cc5c4)CC3)c2c1`, for which the Potency is 4.77 µM (active) in experiment [1], 13.5 µM (active) in experiment [2], 14.5 µM (active) in experiment [3] and 16.3 µM (active) in experiment [4]. Moreover, in experiment [5], the activity is -8.1%.

For the molecule `CCS(=O)(=O)N1CCN(c2ccc(Nc3ncc(C(N)=O)c(NC4CC4)n3)cc2)CC1`, the Potency entry in experiment [1] is “inactive”. Moreover, the Potency in experiment [2] was 19 µM (active); in experiment [3], 230 nM (active) and 417 nM (active); in experiment [4], 258 nM (active) and 417 nM (active). For the same molecule, in experiment [5], the activity was -6.02%.

Turning to `COc1ccc(C(=O)Nc2ncc(-c3ccc(C(=O)O)cc3)s2)cc1`, in experiment [1], the Potency result was “inactive”. Moreover, the Potency is 10.7 µM (active) in experiment [2], 1.63 µM (active) in experiment [3] and 1.84 µM (active) in experiment [4].

As for `N#Cc1ccc(-c2cnc3[nH]cc(NC(=O)c4cccnc4)c3c2)cc1`, the Potency result in experiment [1] is “inactive”. For the same molecule, the figures for the Potency in experiment [2], in experiment [3] and in experiment [4] were 2.68 µM (active), 7.28 µM (active) and 5.15 µM (active), respectively. The activity in experiment [5] is 1.05%.

With `CCN1CCN(Cc2ccc(NC(=O)Nc3ccc(Oc4cc(NC)ncn4)cc3)cc2C(F)(F)F)CC1`, the Potency in experiment [1] is 10.7 µM (active); in experiment [3], 3.65 µM (active) and 2.35 µM (active); in experiment [4], 3.65 µM (active) and 2.35 µM (active). Also, the Potency result in experiment [2] was “inactive”. In addition, the activity in experiment [5] was -1.25%.

`O=C(c1cccc(Cl)c1F)N1CCN(Cc2cccc(Nc3nccs3)n2)CC1`: the Potency in experiment [1] was 1.69 µM (active); in experiment [2], 3.38 µM (active); in experiment [3], 0.817 µM (active); in experiment [4] it was 0.728 µM (active).

Take `Cc1[nH]c2ccccc2c1C1=C(NCCc2ccc(F)cc2)C(=O)N(C)C1=O`: the Potency in experiment [1] was 4.25 µM (active); in experiment [2], 0.379 µM (active); in experiment [3], 6.49 µM (active); in experiment [4], 8.17 µM (active).

In the case of `CN(C)c1nc(NC2CCC(NCCc3ccc(Br)cc3OC(F)(F)F)CC2)nc2ccccc12` (stereo not given), the Potency in experiment [1] was 2.68 µM (active); in experiment [2], 7.56 µM (active); in experiment [3] it was 3.65 µM (active); in experiment [4], 2.58 µM (active). In addition, the activity in experiment [5] is -10.3%.

Regarding `Cc1c[nH]c2nccc(Oc3c(F)cc(Nc4cc(Cl)nc(N)n4)cc3F)c12`, the Potency in experiment [1] is 6.74 µM (active); in experiment [2], 15.1 µM (active); in experiment [3], 0.728 µM (active); in experiment [4], 0.731 µM (active). The activity in experiment [5] was -14.6%.
